SARS PLP yeast: blocks SARS-CoV papain-like protease in a yeast assay. Potency, µM (highest dose often 32.9 µM), usual class: activators. S. cerevisiae expressing SARS-CoV PLpro, growth rescue. actives 0.19% (n = 330,000); calls by dose curve; further: nearly all actives have a fitted effect of over 55% in size
HCV inhibitor: inhibitors of hepatitis C virus infection; Huh7.5.1 HCVcc-Cre infection, luciferase reporter, 44 h; Potency, µM (top dose mostly 41.8 µM), hits mostly inhibitors; actives 3.4% (n = 340,000); AID 651820; active means well fitted inhibition curve with a large enough effect; inconclusive means small, poorly fitted or top-dose-only effect, or another doubt; inactive means no such curve, though single readings can be large or run the other way
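Compounds are dispensed onto cells plated 4 h earlier at 1,000 per well, with HCVcc-Cre virus (about 0.5 moi) added next. Following 44 h of culture, luminescent signal is measured for 15 sec after 15 min with substrate at room temperature.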
HCMV inh: blocks human cytomegalovirus replication; HFF cells, HCMV-luciferase reporter, 72 h; stronger effect = lower value; activity change, negative = inhibition, % at 57.5 µM; actives 4.5% (n = 410,000); in the data active means activity change below about -60%; inconclusive means no clear call, values can overlap the other calls; inactive means above about -39%
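Two compound doses tested in HFFs infected with HCMV-luciferase, MOI 1 PFU/cell, 72 h at 37C. Lysate luminescence read with OneGlo; data normalized against buffer-only and 10uM Salinomycin inhibitor controls.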
LASV entry inh: Lassa virus entry inhibition | Potency, µM (series often up to 37.9 µM), actives largely listed as inhibitors | actives 1.2% (n = 300,000) | Lassa virus pseudotype entry inhibition, cell reporter | AID 540256; calls by dose curve; tested in HEK293 cells; further: nearly all actives have a fitted effect of over 50% in size
Marburg entry inh: blocks Marburg virus binding to or entry into cells; actives 1.8% (n = 300,000); Marburg virus pseudotyped entry inhibition, cell reporter; Potency, µM (doses to about 37.8 µM), usual class: inhibitors; calls by dose curve; tested in HEK293 cells
FMDV antiviral: foot and mouth disease virus antiviral activity; FMDV antiviral cell-based qHTS; Potency, µM (doses to about 57.9 µM), hits mostly inhibitors; actives 1.2% (n = 410,000); calls by dose curve; tested in HEK293T cells; further: read-out not given here; nearly all actives have a fitted effect of over 45% in size
Numbers stand for hits; n = inactive; u = inconclusive; x = no result shown; + = active, no number; [ ] = remark or other dose. In the library only some 8% were active in any assay of this set; here they are far more common.

SMILES | SARS PLP yeast | HCV inhibitor | HCMV inh | LASV entry inh | Marburg entry inh | FMDV antiviral
O=C(C1CC1)N1CCc2cc(S(=O)(=O)N3CCCc4ccccc43)ccc21 | n | n | -68 | u | n | n
COc1ccccc1Cn1c(C2CC(=O)N(c3ccccc3OC)C2)nc2ccccc21 (centres undefined) | x | x | n | n | n | u
O=C(CN1CCOCC1)Nc1nc(-c2ccc3c(c2)CCN3S(=O)(=O)c2ccccc2)cs1 | n | 3.55µM | -88.4 | u | u | 22.4µM
OCCN1CCN(Cc2ccc3c(c2)CN(Cc2cccn2-c2ccccn2)CCO3)CC1 | x | x | x | x | x | n
COc1cc(NC(=O)c2cc3c(C)nc4ccccc4c3o2)cc(OC)c1OC | n | u | n | x | n | n
CC(C)c1cc(C(=O)N2CCCC(N3CCN(c4ccc(F)cc4)CC3)C2)n(C)n1 (centres undefined) | n | u | -64 | x | x | u
O=C(CSc1nc2ccccc2[nH]1)Nc1ccc(F)c(F)c1 | x | n | n | n | n | x
Cc1cccc(NS(=O)(=O)c2ccc(C)c(C(=O)OCC(=O)Nc3cc(C)on3)c2)c1 | n | n | n | 4.5µM | u | n
O=C(CN1C(=O)COc2ccc(S(=O)(=O)Nc3ccccc3)cc21)NCc1ccccc1Cl | x | x | -106 | n | x | n
Cc1ccc(NC(=O)Cn2cnc3sc(C(=O)O)c(C)c3c2=O)cc1Cl | x | x | n | u | x | n
O=C1NC(=O)[C@H](c2cn(-c3ccccc3)nc2-c2ccc(F)cc2)N1 | x | x | x | x | n | x
COc1ccc(Nc2nc(-c3cccs3)nc3ccccc23)c(OC)c1 | n | 11.2µM | n | u | u | n
O=C(NC1CCCC1)C(c1ccc(F)cc1)N(Cc1ccccc1Cl)C(=O)CCl (centres undefined) | n | u | n | n | u | 28µM
Cc1ccccc1C1(CC(=O)N2CCCCC2c2cccnc2)CC(=O)N(C2CCCC2)C1=O (centres undefined) | x | x | x | x | x | n
Cc1c(C(=O)N2CCN(c3ccccc3F)CC2)sc2ncn(CC(=O)N3CCOCC3)c(=O)c12 | n | n | n | n | n | n
COc1ccc(-c2csc(NC(=O)CC(C)C)n2)cc1 | n | n | n | 13µM | u | u
CCn1c(=NC(=O)c2ccc(S(=O)(=O)N3CCOCC3)cc2)sc2cccc(OC)c21 | n | 10µM | n | u | u | u
CCOc1c(Cl)cc(CNc2ccc3[nH]c(=O)[nH]c3c2)cc1OC | x | x | u | n | u | n
O=C(COC(=O)c1ccc2[nH]c3c(c2c1)CCCC3)Nc1ccc(Cl)cc1Cl | n | u | n | n | 8.91µM | n
CCSc1ncc(Cl)c(C(=O)Nc2ccc(S(=O)(=O)Nc3ncccn3)cc2)n1 | n | n | n | n | n | n
CC(C)N1C[C@@H](Sc2ccccn2)C[C@H]1C(=O)Nc1ccc2c(c1)Nc1ccccc1CC2 | x | x | x | x | x | n
CCOC(=O)c1ccc(NS(=O)(=O)c2cn(C)c(C)n2)cc1 | x | x | n | n | x | n
COc1ccc(NC(=O)c2sc(SCc3ccccc3)nc2N)cc1 | n | n | n | u | n | n
Cc1ccc(NC(=O)CN2C(=O)COc3ccc(S(=O)(=O)N4CCCCCC4)cc32)c(C)c1 | x | x | n | n | x | n
Clc1cccc(N2CCN(c3ncnc4c3nc3n4CCCCC3)CC2)c1 | x | x | -73.1 | u | 2.82µM | 11.2µM
SMILES | SARS PLP yeast | HCV inhibitor | HCMV inh | LASV entry inh | Marburg entry inh | FMDV antiviral
CCOC(=O)c1c(-c2ccccc2)oc2ccc(N(C(C)=O)S(=O)(=O)c3ccc(CC)cc3)cc12 | x | x | n | u | u | n
O=C(NCCOc1ccc(F)cc1)c1ccccc1SCc1ccccc1 | n | u | -61.8 | u | 11.2µM | n
O=C(CCC1N=C2c3ccccc3N=C(SCc3ccc(F)cc3)N2C1=O)NCCc1ccccc1 (centres undefined) | x | x | n | n | x | u
CC1(C)CC(N=Cc2c(O)n(Cc3ccc4c(c3)OCO4)c(=O)c3ccccc23)CC(C)(C)N1 | n | 11µM | n | u | u | n
CC(=O)OC(C)(C)C1Cc2cc3ccc(=O)oc3cc2O1 (centres undefined) | n | n | n | x | x | n
NC(=O)c1c(-c2ccc(Cl)cc2Cl)csc1NC(=O)Cc1ccccc1 | n | u | -65.1 | n | u | u
O=C(CN1C(=O)C(c2ccc(F)cc2)=NC12CCCC2)Nc1ccc(F)cc1 | n | 2.5µM | -78 | x | x | u
Cc1cccc(Cn2c(SCc3ccc(C(=O)NC4CCCCC4)cc3)nc3cccnc32)c1 | x | x | -83.5 | u | x | u
O=c1c2[nH]c3ccccc3c2nc(SCc2cccc(F)c2)n1-c1ccccc1 | x | x | n | u | x | n
CCc1nn(CC(=O)NC(C)CC)c(=O)c2cc3occc3n12 (centres undefined) | x | x | n | n | n | n
O=C1CCC2=C(CC(O)=C(O)C2)O1 | x | x | x | x | n | x
COc1ccc(N(C(=O)C2COc3ccccc3O2)C(C(=O)NC2CCCCC2)c2ccccc2)cc1OC (centres undefined) | n | u | -63 | n | u | n
COc1ccc(C(CNC(=O)C(C)c2ccc3cc(OC)ccc3c2)N(C)C)cc1 (centres undefined) | n | n | n | u | u | n
CC(NC(=O)CSc1nc2sc3c(c2c(=O)n1-c1ccccc1)CCCC3)c1ccccc1 (centres undefined) | n | n | -81 | u | u | x
Fc1ccc(OCCOCCN2CCCC2)cc1 | x | n | n | n | u | n
COc1ccc(CN(CC(O)COCc2ccccc2)S(=O)(=O)c2ccccc2Br)cc1OC (centres undefined) | n | 11.2µM | n | x | x | n
CCCCNC(=S)NNC(=O)CCn1nc(C)c(Br)c1C | n | n | -106.4 | u | u | n
Cc1ccc2c(CC(=O)N(Cc3ccc(N(C)C)cc3)Cc3ccco3)coc2c1C | x | x | n | u | n | u
O=C(c1ccc(Br)cc1)C(CN1CCOCC1)c1ccccc1 (centres undefined) | n | n | n | u | u | 18µM
Cc1ccc(NCC(=O)Nc2cccc(S(=O)(=O)N(C)C)c2)cc1S(=O)(=O)N1CCCCCC1 | n | 10µM | -81 | u | u | u
COC(=O)c1ccccc1-c1cc(C)cc2c1OC(CNC(=O)c1cc(C)on1)C2 (centres undefined) | x | x | x | x | x | n
CN(Cc1ccccc1)c1ccc(-c2nc(-c3ccco3)no2)cc1[N+](=O)[O-] | x | x | n | n | n | n
COc1cccc(C2c3[nH]c4ccccc4c3CCN2Cc2cccn2-c2ncccn2)c1 (centres undefined) | n | n | n | x | x | n
CCCOc1ccc(C(=O)NNC(=S)NC(=O)c2ccccc2)cc1 | n | u | -86.2 | x | x | u
COc1ccc(NS(=O)(=O)c2ccc(N3CCCCC3)c(N)c2)cc1 | n | 2.82µM | u | x | x | n

Screening data as filed in PubChem BioAssay.
